Source: PubChem
DT40 TDP1 CPT = growth inhibition of DT40 Tdp1-/-;hTDP1 cells with camptothecin (screen for TDP1 inhibitors); chicken DT40 Tdp1-/-;hTDP1 cells + 20 nM CPT, ATP luminescence, 48 h; Potency, µM (titrated, usually from 46.2 µM), for inactives: top-dose activity change, negative = growth inhibition, most hits filed as inhibitors; 420,000 tested, 12% active; AID 686979; note: % is set by controls: 0 for no effect and ±100 for the full control effect; nearly all actives have a fitted effect of over 55% in size
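Chicken DT40 Tdp1-/- cells stably complemented with human TDP1 were seeded at 400 cells/well in medium containing 20 nM camptothecin, exposed to pin-transferred compounds, and grown at 37 °C for at least 48 hr. Viability was read as ATP luminescence.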
ClpP mod = qHTS Assay for Activators of ClpP; purified B. subtilis ClpP, FRET peptide cleavage, 20 min; Potency, µM (highest dose often 57.5 µM), for inactives: top-dose activity change, negative = active; 340,000 tested, 1.9% active; ATP-dependent Clp protease proteolytic subunit (Bacillus subtilis (strain 168)), P80244; active = well fitted falling curve with a large enough effect; inconclusive = small, poorly fitted or top-dose-only effect; inactive = no such curve, though single readings can be large or run the other way; note: the source files actives as falling curves though it sought activators and does not explain the sign; nearly all actives have a fitted effect of over 65% in size
Target sequence (P80244 whole entry, looked up): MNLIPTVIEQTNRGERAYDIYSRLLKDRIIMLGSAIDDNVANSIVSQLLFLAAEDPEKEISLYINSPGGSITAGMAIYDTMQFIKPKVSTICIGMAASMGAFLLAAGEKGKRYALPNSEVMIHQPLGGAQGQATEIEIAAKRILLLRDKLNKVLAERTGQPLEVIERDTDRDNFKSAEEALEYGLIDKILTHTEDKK
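ClpP 10 microg/mL final, pH 8 Tris/KCl buffer with BSA, glycerol, Tween-20; compound pinned in; FRET-FV substrate; RT 20 min; Ex320/Em430; ΔFRET vs ADEP 5.8 microM, DMSO, no enzyme.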
TDP1 cell noCPT = qHTS for Inhibitors of human tyrosyl-DNA phosphodiesterase 1 (TDP1): qHTS in cells in absence of CPT | DT40 Tdp1-/- hTDP1 cells, no CPT, ATP luminescence, 48 h | Potency, µM (doses to about 46.2 µM), for the others: at the highest dose activity change, negative = growth inhibition, hits mostly inhibitors | 420,000 tested, 15% active | AID 686978, 2013; note: % is set by controls: 0 for no effect and ±100 for the full control effect; nearly all actives have a fitted effect of over 55% in size
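A cellular qHTS used chicken DT40 cells lacking endogenous Tdp1 but carrying stably transfected human TDP1. Compounds were applied without camptothecin, and cell growth kinetics were judged by ATP-dependent luminescence after ≥48 hr.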
TDP1 inh = blocks human tyrosyl-DNA phosphodiesterase 1 | 350,000 tested, 0.28% active | AID 485290 | Potency, µM (doses to about 130 µM), inactives show at the highest dose activity change, negative = inhibition, usual class: inhibitors | recombinant TDP1, AlphaScreen DNA substrate cleavage; note: % is set by controls: 0 for no effect and ±100 for the full control effect; nearly all actives have a fitted effect of over 40% in size
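Recombinant human Tdp1 (E. coli-expressed, 1 nM final) preincubated with compounds 15 min at room temperature, then 5'-biotin/3'-phosphotyrosine-FITC DNA substrate (15 nM final) added for 5 min. AlphaScreen beads (10 ug/ml final) added 10 min; cleavage lowers signal.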
Active calls of the source: *; ? = inconclusive; . = not tested or not shown; [ ] = dose if it differs, or a comment. Sampled rows, rich in hits. Any-hit rate of the full collection: about 17%. Unless noted, calls come from the whole dose curve; as a rule, active = well fitted curve in the direction sought with a large enough effect; inconclusive = small, poorly fitted or top-dose-only effect, or another doubt; inactive = no such curve, though single readings can be large; an effect the other way counts as inactive or inconclusive. Potency is the fitted concentration of half-maximal effect.

SMILES	DT40 TDP1 CPT	ClpP mod	TDP1 cell noCPT	TDP1 inh
CN(C)c1ccc(/C=C/C=C2/C(=O)NC(=O)N(c3ccccc3)C2=O)cc1	2.91µM*	.	4.11µM*	3.0%
CCCCC/C=C\C/C=C\C/C=C\C/C=C\CCCC(=O)NC(C)C(=O)O (configuration not stated)	.	.	.	4.4%
N#Cc1cn(C2OC(CO)C(O)C2O)c2ncnc(N)c12 (configuration not stated)	0.0146µM*	-14.1%	0.0146µM*	.
COc1ccccc1N1CCN(C(=O)CCS(=O)(=O)c2ccc3c(c2)oc(=O)n3C)CC1	-10.3%	1.0%	26.5%	1.0%
N#CC1c2ccccc2C=CN1C(=O)c1ccc(N(CCCl)CCCl)cc1 (configuration not stated)	23.1µM*	4.0%	18.4µM*	.
c1ccc(C(c2ccccc2)c2ccncc2)cc1	?	1.8%	20.6µM*	.
COc1ccc(CC(=O)Nc2ccc3c(C(F)(F)F)cc(=O)oc3c2)cc1OC	-14.9%	-6.2%	-15.8%	3.4%
CCCCOCN(C(=O)CCl)c1c(CC)cccc1CC	.	.	.	16.1%
O=c1c2ccccc2nc(-c2ccco2)n1-c1ccccc1	?	?	?	2.4%
COC(=O)C1=C(c2cc3ccccc3s2)C[C@@H]2CC[C@H]1N2C(=O)N1CCCCC1	2.91µM*	-1.5%	6.51µM*	.
CCCc1cc(N2CCN(c3cccc(C)c3C)CC2)n2cnnc2n1	16.4µM*	-1.1%	18.4µM*	2.3%
COc1cccc(CNCCc2c[nH]c3ccccc23)c1OC	2.0%	.	-15.0%	10.8%
COc1ccccc1/C=C1/C(=N/O)C2CCN1CC2	-11.8%	0.4%	-14.2%	-3.0%
BrCC(Br)(Br)Br	9.2µM*	-0.5%	?	-0.3%
COc1cccc(NC(=O)C2CCN(c3nnc(C)c4c(C)n(-c5ccccc5)nc34)CC2)c1	?	?	23.1µM*	5.7%
COC(=O)C1=C(c2ccc3ccccc3c2)C[C@@H]2CC[C@H]1N2C(=O)NC1CC1	14.6µM*	1.5%	9.2µM*	0.2%
O=C(Cc1ccc(Cl)c(Cl)c1)N1CCCCC1CN1CCCC1 (configuration not stated)	-36.3%	.	-15.6%	9.6%[56.1 µM]
CCOc1cc2c(cc1OCC)-n1cccc1C(c1ccccc1O)NC2 (configuration not stated)	23.1µM*	-0.3%	?	.
CC(=O)C1CC[C@H]2C3CC[C@@H]4CC(O)CC[C@@]4(C)C3CC[C@]12C (some centres not stated)	1.7%	.	-27.9%	-4.5%[56.1 µM]
CCCCn1c(=O)c(C(=O)NCc2ccccc2)c(O)c2ccccc21	?	?	16.4µM*	.
CCCNC(=O)N1[C@H]2CC[C@@H]1C(C(=O)OC)=C(c1cc3ccccc3s1)C2	11.6µM*	-1.9%	.	.
CCN(CCO)CCn1c(Cc2ccccc2)nc2c1c(=O)n(C)c(=O)n2C	-10.0%	.	-13.9%	.
O=C(Nc1ccccc1)c1cc(C2CCCN(C(=O)C3CC3)C2)on1 (configuration not stated)	?	2.0%	?	.
COc1cccc(NC(=O)N2CCc3nc(Nc4ccc(C(C)C)cc4)ncc3C2)c1	25.9µM*	0.1%	?	.
CN(C)CCc1c[nH]c2cccc(OP(=O)(O)O)c12	9.9%[92.5 µM]	.	3.2%[92.5 µM]	.
SMILES	DT40 TDP1 CPT	ClpP mod	TDP1 cell noCPT	TDP1 inh
Cc1ccc(Cn2nc(C)c(NC(=O)c3cc(-c4ccc(F)cc4)on3)c2C)cc1	10.3µM*	1.4%	7.31µM*	7.3%
N#Cc1ccc(CN2CCC3(CC2)CCN(C(=O)Oc2ccccc2)CC3)cc1	-1.1%	.	-21.4%	.
CN(C(=O)CSc1nc2ccc(NC(=O)COc3ccc(Cl)cc3)cc2s1)c1ccccc1	13µM*	-6.5%	10.3µM*	-2.6%
O=C1OC(c2ccc(O)c(S(=O)(=O)O)c2)(c2ccc(O)c(S(=O)(=O)O)c2)c2c(Br)c(Br)c(Br)c(Br)c21	8.0%	.	5.8%	-8.5%
CNC(=O)O/N=C/C(C)(C)S(C)=O (configuration not stated)	7.5%	0.8%	10.2%	16.1%
C=C(Cl)CCl	.	.	.	4.8%
C=C1CCN([C@@H](CC(C)C)C(=O)Nc2ccc(OC)cc2)S(=O)(=O)c2ccccc21	?	-0.6%	23.1µM*	.
CCCCCCC(=O)N/N=C/c1c(O)n(CCCC)c(=S)[nH]c1=O	?	.	18.4µM*	7.7%
c1csc(CN2CCC3(CCNCC3)CC2)n1	5.7%	.	9.6%	.
CN1C[C@H](C(=O)NC2(C)OC3(O)[C@@H]4CCCN4C(=O)[C@H](Cc4ccccc4)N3C2=O)CC2c3cccc4[nH]cc(c34)C[C@H]21 (some centres not stated)	16.4µM*	-0.4%	16.4µM*	.
Nc1nc(N)c2nc(CNc3ccc(C(=O)N[C@@H](CCC(=O)O)C(=O)O)cc3)cnc2n1	?	.	16.4µM*	.
COc1cc(CC(C)N)c(OC)cc1Br (configuration not stated)	?	.	28.3µM*	.
CC(C)(C)n1nnnc1C(C1CC1)N1CCC(n2c(=O)[nH]c3ccccc32)CC1 (configuration not stated)	?	1.1%	?	.
COC(=O)C1=C(c2ccc(C(C)=O)cc2)C[C@@H]2CC[C@H]1N2C(=O)NCCO	6.1%	-1.9%	0.0%	1.0%
O=c1c2ccccc2sn1-c1ccc(Cl)cc1	2.06µM*	0.2%	1.84µM*	.
CN1CCN(c2ccc([N+](=O)[O-])c3no[n+]([O-])c23)CC1	0.184µM*	-6.7%	0.164µM*	.
C[C@H]1C(=O)O[C@@H]2CCN3CC=C(COC(=O)[C@@](C)(O)[C@@]1(C)O)[C@H]23	.	.	.	11.3%[21 µM]
CC(=O)O[C@@H]1/C=C/[C@](C)(O)C[C@@H](C)C/C=C/[C@H]2[C@H](O)C(C)=C(C)[C@H]3[C@H](Cc4ccccc4)NC(=O)[C@@]123	0.581µM*	-0.8%	0.581µM*	.
O=C1/C(=C/c2cc([N+](=O)[O-])ccc2Cl)N2CCC1CC2	18.4µM*	-10.8%	16.4µM*	5.9%
C=C(C)c1cc2cc(C(C)=O)c(O)cc2o1	9.1%[9.04 µM]	.	-3.5%[9.04 µM]	6.9%
Cc1ccc(O)c(C(=O)c2cc(C(=O)NCCC(C)C)c(=O)n(CCC(C)C)c2)c1	23.1µM*	.	18.4µM*	5.3%
Cc1ccc(NC(=O)Nc2ccc3nc(N4CCN(C)CC4)cc(C)c3c2)cc1F	5.17µM*	4.2%	4.11µM*	0.0%
COC(=O)C1=C(c2cc3ccccc3s2)C[C@@H]2CC[C@H]1N2C(=O)NCc1ccc(F)cc1	?	-7.4%	.	.
